Source: PubChem BioAssay AID1159580 (chemical genetic matrix, 2015)
Where “and” joins values, the source holds several entries; their conditions need not be identical. Identical values can stand only once. Hit rate of the full screen: of about 5,500 compounds, about 2,000 (36%) were called active. Not shown: some 18% with an inconclusive outcome. Cut-off read from the data, not from the text of the source: active = normalized growth mostly below about 0.91 (no sharp cut-off); inconclusive = no clear call, values can overlap the other calls; inactive = mostly above about 0.92. The list shows a part of the results.

Experiment: chemical genetic growth profiling, strain panel (AID 1159580);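 note: tested at 20 µM; growth read once vehicle control cultures reached saturation at 30 °C; 1 = growth at the plate median or of vehicle wells; lower values mean less growth of the strain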
Conditions: S. cerevisiae deletion strains, growth OD

Measured: normalized growth

Cn1c(=O)c2c(ncn2CC(O)CO)n(C)c1=O (configuration not stated)
inactive: locus YAL013W, strain DEP1, hits give low values 1.01 | locus YAL021C, strain ccr4, hits give low values 0.97 | locus YAL026C, strain drs2, hits give low values 0.967 | locus YAL030W, strain snc1, hits give low values 0.989 | locus YBL061C, strain skt5, hits give low values 0.992 | locus YBR009C, strain hhf1, hits give low values 0.982 | locus YBR021W, strain FUR4, hits give low values 1.03 | locus YBR023C, strain chs3, hits give low values 1 | locus YBR171W, strain sec66, hits give low values 0.978 | locus YBR229C, strain ROT2, hits give low values 1.01 | locus YBR231C, strain swc5, hits give low values 1 | locus YBR279W, strain paf1, hits give low values 0.972 | locus YCL011C, strain gbp2, hits give low values 0.99 | locus YCL016C, strain dcc1, hits give low values 1.01 | locus YCL029C, strain bik1, hits give low values 0.96 | locus YCL061C, strain MRC1, hits give low values 1 | locus YCL069W, strain vba3, hits give low values 0.953 | locus YCR088W, strain abp1, hits give low values 0.989 | locus YDL005C, strain med2, hits give low values 0.972 | locus YDL035C, strain GPR1, hits give low values 1.05 | locus YDL040C, strain nat1, hits give low values 0.986 | locus YDL074C, strain BRE1, hits give low values 1.02 | locus YDL101C, strain DUN1, hits give low values 0.995 | locus YDL185W, strain tfp1, hits give low values 0.954 | locus YDL192W, strain arf1, hits give low values 0.972 | locus YDR001C, strain nth1, hits give low values 0.97 | locus YDR069C, strain doa4, hits give low values 0.958 | locus YDR101C, strain arx1, hits give low values 1.01 | locus YDR137W, strain rgp1, hits give low values 0.986 | locus YDR159W, strain sac3, hits give low values 0.942 | locus YDR162C, strain NBP2, hits give low values 1.02 | locus YDR195W, strain ref2 0.951 | locus YDR297W, strain sur2, hits give low values 0.991 | locus YDR318W, strain mcm21, hits give low values 0.977 | locus YDR334W, strain swr1, hits give low values 0.973 | locus YDR335W, strain msn5, hits give low values 0.981 | locus YDR388W, hits give low values 0.988 | locus YDR392W, strain spt3, hits give low values 0.939 | locus YDR502C, strain sam2, hits give low values 0.984 | locus YEL003W, strain gim4, hits give low values 0.981 | locus YEL037C, strain rad23, hits give low values 0.972 | locus YEL061C, strain CIN8 (second series), hits give low values 0.97 | locus YEL061C, strain CIN8, hits give low values 0.997 | locus YER015W, strain faa2, hits give low values 0.993 | locus YER016W, strain bim1, hits give low values 0.951 | locus YER110C, hits give low values 0.943 | locus YER111C, strain swi4, hits give low values 0.988 | locus YER155C, strain BEM2 (second series), hits give low values 0.953 | locus YER155C, strain BEM2, hits give low values 1 | locus YER167W, strain BCK2, hits give low values 0.996 | locus YFR010W, strain ubp6, hits give low values 0.967 | locus YGL078C, strain dbp3, hits give low values 0.978 | locus YGL086W, strain mad1, hits give low values 1.01 | locus YGL167C, strain pmr1, hits give low values 0.989 | locus YGL173C, strain kem1, hits give low values 0.97 | locus YGL227W, strain vid30, hits give low values 0.987 | locus YGL240W, strain doc1, hits give low values 0.973 | locus YGL248W, strain PDE1, hits give low values 0.995 | locus YGL253W, strain hxk2, hits give low values 0.972 | locus YGR078C, strain PAC10, hits give low values 1.01 | locus YGR135W, strain pre9, hits give low values 0.954 | locus YGR252W, strain gcn5, hits give low values 0.987 | locus YHR013C, strain ard1, hits give low values 0.975 | locus YHR027C, strain rpn1, hits give low values 0.981 | locus YHR030C, strain SLT2, hits give low values 1 and 1.02 | locus YHR079C, strain IRE1 (second series), hits give low values 0.968 | locus YHR079C, strain IRE1, hits give low values 1.08 | locus YHR094C, strain hxt1, hits give low values 0.984 | locus YHR129C, strain ARP1, hits give low values 1.01 | locus YHR142W, strain chs7, hits give low values 0.992 | locus YHR200W, strain rpn10, hits give low values 0.97 | locus YIL066C, strain RNR3, hits give low values 1.01 | locus YIL073C, strain SPO22, hits give low values 0.908 | locus YIL125W, strain kgd1, hits give low values 0.992 | locus YIR030C, strain dcg1, hits give low values 0.949 | locus YJL092W, strain hpr5, hits give low values 0.998 | locus YJL095W, strain BCK1 (second series), hits give low values 0.989 | locus YJL095W, strain BCK1, hits give low values 0.982 and 1.02 | locus YJL115W, strain asf1, hits give low values 0.979 | locus YJL129C, strain trk1, hits give low values 0.994 | locus YJL134W, strain LCB3, hits give low values 1 | locus YJL154C, strain vps35, hits give low values 0.972 | locus YJL164C, strain tpk1, hits give low values 0.998 | locus YJL166W, strain qcr8, hits give low values 1.04 | locus YJL168C, strain set2, hits give low values 0.98 | locus YJL187C, strain SWE1 (second series), hits give low values 0.988 | locus YJL187C, strain SWE1, hits give low values 0.981 | locus YJR043C, strain POL32, hits give low values 1.06 | locus YJR066W, strain TOR1, hits give low values 0.952 | locus YKL009W, strain mrt4, hits give low values 0.979 | locus YKL068W, hits give low values 0.982 | locus YKL085W, strain MDH1 (second series), hits give low values 1.01 | locus YKL085W, strain MDH1, hits give low values 1.01 | locus YKL160W, strain elf1, hits give low values 1.06 | locus YKR001C, strain vps1, hits give low values 0.975 | locus YKR026C, strain gcn3, hits give low values 0.974 | locus YKR091W, strain srl3, hits give low values 0.994 | locus YLL001W, strain dnm1, hits give low values 1.03 | locus YLL026W, hits give low values 0.987 | locus YLL041C, strain sdh2, hits give low values 0.979 | locus YLR027C, strain aat2, hits give low values 0.973 | locus YLR039C, strain RIC1, hits give low values 1.01 | locus YLR058C, strain SHM2, hits give low values 0.996 | locus YLR102C, strain apc9, hits give low values 0.975 | locus YLR113W, strain HOG1, hits give low values 1.06 | locus YLR221C, strain rsa3, hits give low values 1.03 | locus YLR258W, strain gsy2, hits give low values 0.985 | locus YLR262C, strain YPT6 (second series), hits give low values 0.991 | locus YLR262C, strain YPT6, hits give low values 0.939 | locus YLR268W, strain sec22, hits give low values 0.966 | locus YLR320W, strain mms22, hits give low values 1.04 | locus YLR330W, strain CHS5, hits give low values 0.999 | locus YLR342W, strain FKS1 (second series), hits give low values 1.08 | locus YLR342W, strain FKS1, hits give low values 0.983 | locus YLR357W, strain rsc2, hits give low values 0.989 | locus YLR370C, strain arc18, hits give low values 0.981 | locus YLR371W, strain rom2, hits give low values 0.963 | locus YLR384C, strain iki3, hits give low values 0.98 | locus YLR418C, strain cdc73, hits give low values 0.996 | locus YML016C, strain PPZ1, hits give low values 1.01 | locus YML032C, strain rad52, hits give low values 0.988 | locus YML120C, strain ndi1, hits give low values 1.01 | locus YML124C, strain tub3, hits give low values 0.988 | locus YMR058W, strain fet3, hits give low values 0.981 | locus YMR078C, strain ctf18, hits give low values 0.966 | locus YMR125W, strain sto1, hits give low values 0.979 | locus YMR129W, hits give low values 0.966 | locus YMR205C, strain PFK2, hits give low values 1.04 | locus YMR223W, strain ubp8, hits give low values 0.973 | locus YMR231W, strain pep5, hits give low values 0.97 | locus YMR307W, strain GAS1, hits give low values 1.05 | locus YNL067W, strain RPL9B, hits give low values 0.97 | locus YNL071W, strain lat1, hits give low values 0.975 | locus YNL128W, strain TEP1, hits give low values 0.969 | locus YNL153C, strain GIM3, hits give low values 1 | locus YNL183C, strain NPR1, hits give low values 0.987 | locus YNL209W, strain ssb2, hits give low values 0.995 | locus YNL233W, strain BNI4, hits give low values 1.01 | locus YNL248C, strain rpa49, hits give low values 0.978 | locus YNL250W, strain rad50, hits give low values 0.974 | locus YNL271C, strain bni1, hits give low values 0.973 | locus YNL298W, strain CLA4, hits give low values 0.969 | locus YNL307C, strain MCK1, hits give low values 0.983 | locus YNL322C, strain KRE1 (second series), hits give low values 0.983 | locus YNL322C, strain KRE1, hits give low values 0.998 | locus YNR049C, strain mso1, hits give low values 0.988 | locus YNR052C, strain pop2, hits give low values 0.969 | locus YOL006C, strain TOP1, hits give low values 0.966 | locus YOL012C, strain htz1 0.82 | locus YOL147C, strain pex11, hits give low values 0.974 | locus YOR001W, strain rrp6, hits give low values 0.93 | locus YOR061W, strain CKA2, hits give low values 1 | locus YOR069W, strain VPS5, hits give low values 1.01 | locus YOR070C, strain gyp1, hits give low values 0.989 | locus YOR080W, strain dia2, hits give low values 0.984 | locus YOR083W, strain WHI5, hits give low values 1.07 | locus YOR106W, strain vam3, hits give low values 1.02 | locus YOR136W, strain idh2, hits give low values 0.976 | locus YOR144C, strain elg1, hits give low values 0.98 | locus YOR184W, strain ser1, hits give low values 0.957 | locus YOR231W, strain MKK1, hits give low values 1.03 | locus YOR265W, strain rbl2, hits give low values 0.986 | locus YOR270C, strain vph1, hits give low values 0.982 | locus YOR290C, strain snf2, hits give low values 0.954 | locus YOR316C, strain cot1, hits give low values 0.959 | locus YPL051W, strain arl3, hits give low values 0.991 | locus YPL055C, strain LGE1, hits give low values 1.01 | locus YPL078C, strain atp4, hits give low values 1.03 | locus YPL106C, strain sse1, hits give low values 1 | locus YPL240C, strain hsp82, hits give low values 0.97 | locus YPL241C, strain CIN2, hits give low values 1 | locus YPL256C, strain CLN2, hits give low values 1.02 | locus YPR119W, strain clb2, hits give low values 0.967 | locus YPR141C, strain kar3, hits give low values 0.95 | locus YPR163C, strain tif3, hits give low values 0.98 | locus YPR167C, strain met16, hits give low values 0.968 | strain wtn01, hits give low values 0.997
